FGF22 binding – shifts melting point of recombinant human FGF22; AID 651658; 1.5% of 340,000 active; Q9HCT0; recombinant FGF22 thermal shift, SYPRO orange fluorescence; percent of sucrose octasulfate shift, DMSO zero; activity (Tm shift, normalised), % at 9.99 µM;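 active means mean Tm shift, scaled 0 neutral to 100 positive control, at about 1.3% or above, every replicate too, limit read from the data; inconclusive means no clear call, values can overlap the other calls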
esBAF inh – blocks esBAF chromatin remodeling in mouse ES cells. Bmi1-luciferase knock-in reporter, 24 h; 100% = twice the neutral-well signal. reporter increase, % at 12.5 µM. 2% of 350,000 active. AID 602393; in the data active means activation above about 40%; inconclusive means no clear call, values can overlap the other calls;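 further: a rise in the Bmi1 reporter signal indicates esBAF inhibition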
MITF TRPM1 HTS – MITF TRPM1 promoter activation in melanoma cells | activation, % at 12.5 µM | SK-MEL-5 TRPM1-promoter luciferase, 24 h; % of positive control, neutral wells = 0 | 0.75% of 300,000 active | AID 588334;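 active means mean activation of at least 80% with every replicate also reaching 80%; inconclusive means mean reaches 80% but some replicate falls short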
MLL AF4-AF9 inh – inhibitors of human MLL-AF4/AF9 interaction; 0.47% of 350,000 active; inhibition, % at 10 µM; AID 651704; AlphaScreen, biotin-AF4 peptide binding to FLAG-AF9;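 active means every replicate reaching a set inhibition limit, whatever the replicate mean, cut at about 25% in these data; inconclusive means mean inhibition reaches that limit but some replicates miss it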
Target sequence (P42568 whole entry, looked up): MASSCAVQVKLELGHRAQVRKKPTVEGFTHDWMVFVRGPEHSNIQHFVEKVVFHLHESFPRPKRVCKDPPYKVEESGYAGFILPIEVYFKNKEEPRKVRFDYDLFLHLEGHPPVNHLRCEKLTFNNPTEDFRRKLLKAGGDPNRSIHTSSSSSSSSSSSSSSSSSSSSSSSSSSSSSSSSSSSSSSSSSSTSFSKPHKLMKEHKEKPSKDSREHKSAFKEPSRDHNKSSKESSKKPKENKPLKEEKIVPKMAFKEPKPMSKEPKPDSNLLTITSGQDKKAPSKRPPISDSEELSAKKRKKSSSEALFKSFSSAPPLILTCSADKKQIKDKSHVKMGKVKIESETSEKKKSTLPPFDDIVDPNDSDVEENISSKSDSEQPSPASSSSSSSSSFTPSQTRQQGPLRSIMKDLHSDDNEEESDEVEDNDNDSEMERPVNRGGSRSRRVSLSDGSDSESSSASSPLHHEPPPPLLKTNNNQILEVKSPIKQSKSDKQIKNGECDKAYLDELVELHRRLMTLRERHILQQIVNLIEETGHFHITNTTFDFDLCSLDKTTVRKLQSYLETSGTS
Wnt act – activators of Wnt/beta-catenin signaling; 1.2% of 300,000 active; Wnt/beta-catenin reporter cell assay, activator, plate reader; activation, % at 9.35 µM; in the data active means activation above about 30%, passing the limit was not always enough; inconclusive means no clear call, values can overlap the other calls
SMARCA2 act – increases SMARCA2 function in MMTV reporter cells; MG213 cells, MMTV-luciferase reporter, dexamethasone, overnight; activation, % at 9.1 µM; 1% of 370,000 active; AID 652017; in the data active means activation above about 7.8%
SMARCA2 act conf – confirmation of SMARCA2 (BRM) function activators | shares compounds with SMARCA2 act | AID 652260 | activation, % at 9.1 µM | 30% of 3,500 active | MG213 cells, MMTV-luciferase with dexamethasone, luminescence, overnight; MG213 cells expressing E1A, Rb sequestered; DMSO wells 0%, reference activator 100%;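 active means activation above its plate's cutoff, the mean activation of tested wells plus 3 SD, cut at about 7.9% in these data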
GAL4-VP16 Luc – GAL4-VP16 reporter activation counter-screen | shares compounds with SMARCA2 act | HEK293 GAL4-VP16 pG5luc reporter, luciferase luminescence; scaled: DMSO wells 0%, SAHA wells 100% | activation, % at 9.1 µM | 41% of 3,500 active;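 active means activation above the solvent-only control well mean plus 3 SD, averaged across control plates, cut at about 5.2% in these data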
Each line names hits and unclear results; the compound was inactive in the other large screens (follow-up assays come after a bar, where shown). The list is not random: actives were taken first. Their share in the collection is about 4.3%.

COC(=O)c1ccc(COc2ccccc2/C=C(\C#N)C(=O)Nc2ccc(C)cc2)cc1	SMARCA2 act 8.2 (no result: FGF22 binding, esBAF inh, MLL AF4-AF9 inh, Wnt act) | SMARCA2 act conf inactive | GAL4-VP16 Luc 14
C[C@@H]1CN([C@H](C)CO)C(=O)c2cc(-c3cccc(F)c3)cnc2O[C@@H]1CN(C)C(=O)c1ccccn1	none (no result: MITF TRPM1 HTS, Wnt act, SMARCA2 act)
CC(C)N1CCC(N2CCN(Cc3ccc(-c4ccc(Cl)cc4)o3)CC2CCO)CC1 (stereo not drawn)	SMARCA2 act 9.9 | SMARCA2 act conf inactive | GAL4-VP16 Luc inactive
COc1ccccc1-c1ccc([C@@H]2[C@@H](CO)N(C(=O)C3CC3)C23CN(C(C)=O)C3)cc1	none (no result: esBAF inh, MITF TRPM1 HTS, Wnt act, SMARCA2 act)
c1coc(-c2nc3ccccc3s2)c1	none (no result: esBAF inh)
N#C/C(=C(/O)COC(=O)c1ccccc1O)c1nc2ccccc2s1	none (no result: esBAF inh)
COc1ccccc1CNc1ncnc2c1cnn2-c1ccccc1	esBAF inh 70.8, SMARCA2 act 8.2 | SMARCA2 act conf inactive | GAL4-VP16 Luc inactive
Cc1ccc(-c2nc3ccc(C)cn3c2CC2CCCCC2)cc1	SMARCA2 act 8.1 (no result: esBAF inh, MITF TRPM1 HTS) | SMARCA2 act conf inactive | GAL4-VP16 Luc 5.1
C[C@@H]1CN([C@H](C)CO)C(=O)c2cccc(NC(=O)c3ccncc3)c2O[C@H]1CN(C)C(=O)Nc1cccc2ccccc12	none (no result: MITF TRPM1 HTS, Wnt act, SMARCA2 act)
O=C(C=Cc1ccccc1)CC(c1ccccc1)N1CCOCC1 (stereo not drawn)	SMARCA2 act 8.8 (no result: esBAF inh) | SMARCA2 act conf inactive | GAL4-VP16 Luc inactive
CCOC(=O)[C@@]12CN(C(=O)OC(C)(C)C)CC=C1N(Cc1ccc(OC)cc1)C(=O)[C@H]2CC(=O)N1CCN(C(=O)c2ccco2)CC1	none (no result: FGF22 binding, esBAF inh, MITF TRPM1 HTS, MLL AF4-AF9 inh, Wnt act)
CCC(c1nc2ccccc2[nH]1)n1c(-c2ccnc(Cl)c2)nc2ccccc21 (stereo not drawn)	none (no result: esBAF inh, MITF TRPM1 HTS)
O=C(NCCc1c[nH]c2ccccc12)c1ccc(Sc2ccccc2Cl)c([N+](=O)[O-])c1	none (no result: FGF22 binding, esBAF inh, MITF TRPM1 HTS, MLL AF4-AF9 inh, Wnt act)
O=C(N/N=C/c1cccs1)c1ccccn1	SMARCA2 act 10.3 (no result: FGF22 binding, esBAF inh, MLL AF4-AF9 inh) | SMARCA2 act conf 9.6 | GAL4-VP16 Luc 8.9
C=COC(=O)CSc1nc(-c2cccs2)ccc1C#N	SMARCA2 act 8.3 | SMARCA2 act conf inactive | GAL4-VP16 Luc 9.3
COC(=O)c1cccc(NC(=O)/C=C/c2ccc3c(c2)OCO3)c1	SMARCA2 act 8.2 (no result: FGF22 binding, esBAF inh, MLL AF4-AF9 inh, Wnt act) | SMARCA2 act conf inactive | GAL4-VP16 Luc inactive
Nc1nc(Nc2ccccc2F)sc1C(=O)c1ccccc1	MITF TRPM1 HTS 100.2, Wnt act 35.3, SMARCA2 act 8.2 (no result: esBAF inh) | SMARCA2 act conf 12.8 | GAL4-VP16 Luc 6.9
O=C(N/N=C/c1ccc(-c2ccccc2C(=O)O)o1)c1cccs1	SMARCA2 act 8.6 (no result: FGF22 binding, esBAF inh, MLL AF4-AF9 inh) | SMARCA2 act conf inactive | GAL4-VP16 Luc inactive
O=C(CCN1CCCCC1)N[C@H]1CC[C@@H](CCNC(=O)c2cc(Cl)cc(Cl)c2)O[C@@H]1CO	none (no result: MITF TRPM1 HTS, Wnt act, SMARCA2 act)
O=C(COC(=O)c1ccc([N+](=O)[O-])s1)NCCc1ccccc1	none (no result: FGF22 binding, MLL AF4-AF9 inh, Wnt act, SMARCA2 act)
CO[C@H]1CN(C)C(=O)c2cc(NC(=O)Cc3ccccc3)ccc2OC[C@@H](C)N(C)C[C@@H]1C	none (no result: MITF TRPM1 HTS, Wnt act, SMARCA2 act)
CC(=O)NCCCC(=O)NC(CCC(=O)OCc1ccccc1)C(=O)OCc1ccccc1 (stereo not drawn)	SMARCA2 act 8.0 | SMARCA2 act conf inactive | GAL4-VP16 Luc inactive
CC1(C(=O)OCC(=O)NCc2ccc(Cl)cc2)CC1(Cl)Cl (stereo not drawn)	SMARCA2 act 8.6 | SMARCA2 act conf inactive | GAL4-VP16 Luc inactive
Cc1cnc(-c2nnc(N(C)C(=O)c3cccnc3)s2)cn1	none (no result: FGF22 binding, MLL AF4-AF9 inh)
COc1ccc2c(c1)CC/C(=C/c1ccco1)C2=O	MITF TRPM1 HTS inconclusive, SMARCA2 act 20 (no result: esBAF inh) | SMARCA2 act conf inactive | GAL4-VP16 Luc 12
Cc1ccc(C)c(S(=O)(=O)N2CCN(c3nc(CN4CCOCC4)nc4sc(C)c(C)c34)CC2)c1	SMARCA2 act 9.1 | SMARCA2 act conf inactive | GAL4-VP16 Luc inactive
C[C@@H]1CN([C@@H](C)CO)C(=O)c2cc(-c3ccccc3)cnc2O[C@@H]1CN(C)Cc1ccccn1	none (no result: MITF TRPM1 HTS, Wnt act, SMARCA2 act)
C[C@@H]1CN([C@H](C)CO)C(=O)c2cccc(NS(=O)(=O)c3ccc(F)cc3)c2O[C@H]1CN(C)C(=O)Nc1ccc(F)cc1	none (no result: MITF TRPM1 HTS, Wnt act, SMARCA2 act)
